From ChEMBL document CHEMBL2218924, “A broad activity screen in support of a chemogenomic map for kinase signalling research and drug discovery” (Biochem J, 2013)

Assays:
[1] = target: T1, Protein kinase C zeta type (Homo sapiens) (UniProt Q05513); conditions: at 1 µM
T1 sequence (whole entry): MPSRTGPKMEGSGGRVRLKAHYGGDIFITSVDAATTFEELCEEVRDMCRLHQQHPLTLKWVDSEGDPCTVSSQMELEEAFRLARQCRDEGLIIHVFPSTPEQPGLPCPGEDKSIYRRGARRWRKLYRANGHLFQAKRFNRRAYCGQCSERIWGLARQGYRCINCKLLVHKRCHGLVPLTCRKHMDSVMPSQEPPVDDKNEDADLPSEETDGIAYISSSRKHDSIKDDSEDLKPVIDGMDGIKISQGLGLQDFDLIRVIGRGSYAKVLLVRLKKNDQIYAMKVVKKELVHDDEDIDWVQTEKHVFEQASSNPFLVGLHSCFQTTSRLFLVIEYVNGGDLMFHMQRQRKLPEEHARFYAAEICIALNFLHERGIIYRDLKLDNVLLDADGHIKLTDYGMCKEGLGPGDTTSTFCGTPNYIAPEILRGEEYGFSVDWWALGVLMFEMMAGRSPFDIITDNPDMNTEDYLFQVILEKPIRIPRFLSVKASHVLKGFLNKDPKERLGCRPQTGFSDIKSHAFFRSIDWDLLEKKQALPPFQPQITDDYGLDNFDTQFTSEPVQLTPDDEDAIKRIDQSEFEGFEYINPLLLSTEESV

[2] = target: T2, Mitogen-activated protein kinase kinase kinase 5 (Homo sapiens) (UniProt Q99683); conditions: at 10 µM
T2 sequence (whole entry): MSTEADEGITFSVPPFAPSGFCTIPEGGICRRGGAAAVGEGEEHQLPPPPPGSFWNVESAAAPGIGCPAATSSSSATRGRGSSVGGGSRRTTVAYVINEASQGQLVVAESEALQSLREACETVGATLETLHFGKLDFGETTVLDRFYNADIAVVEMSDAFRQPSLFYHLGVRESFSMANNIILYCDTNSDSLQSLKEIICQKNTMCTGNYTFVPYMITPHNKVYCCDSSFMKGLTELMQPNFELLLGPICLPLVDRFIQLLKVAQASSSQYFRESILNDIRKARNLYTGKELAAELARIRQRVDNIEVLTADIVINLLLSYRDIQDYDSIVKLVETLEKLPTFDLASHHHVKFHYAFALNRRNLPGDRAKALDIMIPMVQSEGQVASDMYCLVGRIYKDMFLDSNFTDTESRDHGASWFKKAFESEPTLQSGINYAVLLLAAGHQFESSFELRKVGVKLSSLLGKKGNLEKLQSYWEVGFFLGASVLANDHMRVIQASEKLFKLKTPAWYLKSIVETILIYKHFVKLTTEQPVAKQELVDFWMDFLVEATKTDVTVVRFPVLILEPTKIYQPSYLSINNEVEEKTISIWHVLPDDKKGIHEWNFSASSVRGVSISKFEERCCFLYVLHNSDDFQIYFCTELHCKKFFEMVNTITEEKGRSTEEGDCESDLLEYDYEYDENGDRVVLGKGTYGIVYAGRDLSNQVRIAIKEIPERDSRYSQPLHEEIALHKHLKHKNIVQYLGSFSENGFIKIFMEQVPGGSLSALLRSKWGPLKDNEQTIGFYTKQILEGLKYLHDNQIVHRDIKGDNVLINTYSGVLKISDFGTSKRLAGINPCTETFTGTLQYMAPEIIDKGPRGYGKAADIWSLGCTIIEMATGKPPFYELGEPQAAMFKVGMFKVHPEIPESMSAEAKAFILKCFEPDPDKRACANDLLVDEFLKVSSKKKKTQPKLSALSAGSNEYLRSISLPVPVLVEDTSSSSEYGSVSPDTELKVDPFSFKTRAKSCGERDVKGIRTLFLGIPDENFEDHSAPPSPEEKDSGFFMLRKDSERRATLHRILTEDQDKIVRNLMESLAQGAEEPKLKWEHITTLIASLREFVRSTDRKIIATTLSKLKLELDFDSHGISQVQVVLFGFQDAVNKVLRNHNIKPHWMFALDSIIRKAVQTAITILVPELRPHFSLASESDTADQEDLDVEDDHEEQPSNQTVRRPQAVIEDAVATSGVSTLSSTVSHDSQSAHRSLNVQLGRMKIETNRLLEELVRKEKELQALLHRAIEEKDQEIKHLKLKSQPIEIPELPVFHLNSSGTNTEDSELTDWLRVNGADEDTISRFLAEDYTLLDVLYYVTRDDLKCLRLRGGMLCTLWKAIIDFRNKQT

[3] = target: Tyrosine-protein kinase ABL1 (Homo sapiens) (UniProt P00519); conditions: at 1 µM
Tyrosine-protein kinase ABL1 (Homo sapiens), sequence (P00519 whole entry): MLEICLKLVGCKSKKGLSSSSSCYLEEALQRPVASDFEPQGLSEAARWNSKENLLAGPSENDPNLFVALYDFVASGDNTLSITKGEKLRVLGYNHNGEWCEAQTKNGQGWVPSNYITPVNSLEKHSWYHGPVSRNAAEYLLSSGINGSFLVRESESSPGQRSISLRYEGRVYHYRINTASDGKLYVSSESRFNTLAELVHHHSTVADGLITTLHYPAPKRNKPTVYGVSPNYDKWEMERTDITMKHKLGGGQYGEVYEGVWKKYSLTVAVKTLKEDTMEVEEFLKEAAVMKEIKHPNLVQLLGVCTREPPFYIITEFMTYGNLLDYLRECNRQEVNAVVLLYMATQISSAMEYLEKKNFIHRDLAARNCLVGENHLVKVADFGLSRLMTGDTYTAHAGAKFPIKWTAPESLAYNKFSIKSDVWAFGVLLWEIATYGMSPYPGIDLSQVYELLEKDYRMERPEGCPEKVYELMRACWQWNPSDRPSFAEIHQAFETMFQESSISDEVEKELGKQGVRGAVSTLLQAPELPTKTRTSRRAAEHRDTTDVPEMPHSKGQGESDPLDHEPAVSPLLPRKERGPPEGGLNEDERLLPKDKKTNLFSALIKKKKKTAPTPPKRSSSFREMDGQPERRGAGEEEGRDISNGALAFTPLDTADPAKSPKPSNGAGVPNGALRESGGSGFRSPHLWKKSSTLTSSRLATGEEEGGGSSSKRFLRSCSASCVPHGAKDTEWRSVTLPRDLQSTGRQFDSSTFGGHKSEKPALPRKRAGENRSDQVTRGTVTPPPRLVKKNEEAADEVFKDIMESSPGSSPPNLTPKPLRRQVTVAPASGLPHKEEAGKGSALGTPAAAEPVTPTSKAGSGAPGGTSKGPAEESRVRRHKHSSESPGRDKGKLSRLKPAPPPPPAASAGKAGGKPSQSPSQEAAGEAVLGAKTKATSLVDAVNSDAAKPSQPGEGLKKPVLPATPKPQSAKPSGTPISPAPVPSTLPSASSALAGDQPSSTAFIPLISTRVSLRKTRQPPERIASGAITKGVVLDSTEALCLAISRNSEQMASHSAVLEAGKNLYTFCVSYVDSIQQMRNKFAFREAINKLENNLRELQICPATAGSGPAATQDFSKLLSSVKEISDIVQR

[4] = target: Tyrosine-protein kinase ABL1 (Homo sapiens) (UniProt P00519); conditions: at 10 µM
[5] = target: Tyrosine-protein kinase ABL2 (Homo sapiens) (UniProt P42684); conditions: at 1 µM
Tyrosine-protein kinase ABL2 (Homo sapiens), sequence (P42684 whole entry): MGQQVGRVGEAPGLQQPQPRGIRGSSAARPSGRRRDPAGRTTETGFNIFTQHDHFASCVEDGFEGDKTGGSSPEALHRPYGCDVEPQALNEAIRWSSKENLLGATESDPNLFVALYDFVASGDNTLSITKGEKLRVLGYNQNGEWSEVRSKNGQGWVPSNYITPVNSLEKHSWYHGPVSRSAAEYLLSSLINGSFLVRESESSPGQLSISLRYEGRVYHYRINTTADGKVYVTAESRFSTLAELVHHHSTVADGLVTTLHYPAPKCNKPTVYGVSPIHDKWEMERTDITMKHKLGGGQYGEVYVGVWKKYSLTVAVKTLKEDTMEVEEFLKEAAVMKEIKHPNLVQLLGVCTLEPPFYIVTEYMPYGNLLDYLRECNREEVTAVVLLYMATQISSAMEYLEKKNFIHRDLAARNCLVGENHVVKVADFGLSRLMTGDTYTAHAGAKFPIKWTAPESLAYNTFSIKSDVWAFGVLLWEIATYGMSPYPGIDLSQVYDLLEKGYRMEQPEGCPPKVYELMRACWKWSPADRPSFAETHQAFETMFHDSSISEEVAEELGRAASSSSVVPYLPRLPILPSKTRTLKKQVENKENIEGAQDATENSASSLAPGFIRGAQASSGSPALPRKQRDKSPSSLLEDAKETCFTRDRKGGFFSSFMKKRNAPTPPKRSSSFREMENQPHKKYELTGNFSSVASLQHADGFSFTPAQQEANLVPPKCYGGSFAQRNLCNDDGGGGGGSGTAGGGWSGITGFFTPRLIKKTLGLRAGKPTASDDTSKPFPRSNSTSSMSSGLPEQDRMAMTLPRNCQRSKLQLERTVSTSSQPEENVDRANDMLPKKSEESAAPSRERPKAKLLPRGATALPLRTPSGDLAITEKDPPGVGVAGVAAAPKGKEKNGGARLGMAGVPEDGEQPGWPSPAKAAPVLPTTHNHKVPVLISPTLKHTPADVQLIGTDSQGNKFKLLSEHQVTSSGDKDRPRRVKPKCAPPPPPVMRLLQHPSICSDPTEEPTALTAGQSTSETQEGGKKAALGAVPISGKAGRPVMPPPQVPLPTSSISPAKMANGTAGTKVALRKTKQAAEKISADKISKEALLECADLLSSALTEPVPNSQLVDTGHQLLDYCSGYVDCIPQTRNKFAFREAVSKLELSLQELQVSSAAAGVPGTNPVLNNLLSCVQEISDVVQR

[6] = target: Tyrosine-protein kinase ABL2 (Homo sapiens) (UniProt P42684); conditions: at 10 µM
[7] = target: T3, Aurora kinase A (Homo sapiens) (UniProt O14965); conditions: at 1 µM
T3 sequence (whole entry): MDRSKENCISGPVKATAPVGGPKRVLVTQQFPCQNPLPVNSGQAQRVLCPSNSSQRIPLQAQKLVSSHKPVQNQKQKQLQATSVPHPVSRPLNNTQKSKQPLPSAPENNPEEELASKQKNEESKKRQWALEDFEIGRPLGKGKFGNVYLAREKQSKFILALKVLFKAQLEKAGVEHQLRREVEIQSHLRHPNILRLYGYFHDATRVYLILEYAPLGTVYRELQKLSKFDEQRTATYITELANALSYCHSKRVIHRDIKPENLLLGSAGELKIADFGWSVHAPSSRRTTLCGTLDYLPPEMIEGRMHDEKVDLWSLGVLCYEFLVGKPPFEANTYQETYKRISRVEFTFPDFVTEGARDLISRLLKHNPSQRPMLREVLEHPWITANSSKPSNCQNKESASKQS

[8] = target: T3, Aurora kinase A (Homo sapiens); conditions: at 10 µM
[9] = target: Aurora kinase B (Homo sapiens) (UniProt Q96GD4); conditions: at 1 µM
Aurora kinase B (Homo sapiens), sequence (Q96GD4 whole entry): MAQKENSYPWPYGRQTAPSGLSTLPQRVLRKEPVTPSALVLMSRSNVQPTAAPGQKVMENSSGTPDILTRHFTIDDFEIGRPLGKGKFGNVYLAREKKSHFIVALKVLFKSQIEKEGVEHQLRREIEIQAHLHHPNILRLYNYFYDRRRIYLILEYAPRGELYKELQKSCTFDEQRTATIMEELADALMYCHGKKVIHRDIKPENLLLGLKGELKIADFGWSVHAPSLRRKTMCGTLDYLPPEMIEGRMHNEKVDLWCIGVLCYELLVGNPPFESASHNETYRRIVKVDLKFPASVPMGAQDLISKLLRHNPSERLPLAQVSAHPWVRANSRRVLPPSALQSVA

[10] = target: Aurora kinase B (Homo sapiens) (UniProt Q96GD4); conditions: at 10 µM

Row | Structure (SMILES) | residual activity [1] | residual activity [2] [%] | residual activity [3] [%] | residual activity [4] [%] | residual activity [5] [%] | residual activity [6] [%] | residual activity [7] [%] | residual activity [8] [%] | residual activity [9] [%] | residual activity [10] [%]
1 | O=C(Nc1cccc(Nc2cc(Nc3cccc(C(F)(F)F)c3)ncn2)c1)C1CC1 | 101% (inactive) | 104 | 84 | 104 | 92 | 90 | 95 | 82 | 68 | 30
2 | COc1ccc(S(=O)(=O)N(CCO)c2ccccc2CN(C)C/C=C/c2ccc(Cl)cc2)cc1 | 111% (inactive) | 90 | 92 | 118 | 116 | 87 | 122 | 127 | 90 | 95
3 | O=c1c2ccccc2[nH]c(=S)n1CCN1CCC(=C(c2ccc(F)cc2)c2ccc(F)cc2)CC1 | 101% (inactive) | 116 | 86 | 124 | 93 | 74 | 119 | 108 | 95 | 115
4 | CNc1cc2c(Nc3cccc(Br)c3)ncnc2cn1 | 99% (inactive) | 112 | 85 | 87 | 93 | 79 | 60 | 71 | 43 | 10
5 | Cn1nc2c3c(cccc31)C(=O)c1ccccc1-2 | 102% (inactive) | 29 | 101 | 70 | 102 | 86 | 79 | 74 | 75 | 6
6 | O=C1NC(=O)/C(=C\c2ccc3nccnc3c2)S1 | 104% (inactive) | 80 | 100 | 81 | 89 | 86 | 94 | 46 | 71 | 39
7 | Ic1cccc(CSc2nnc(-c3ccncc3)o2)c1 | 101% (inactive) | 86 | 87 | 70 | 112 | 71 | 83 | 80 | 77 | 42
8 | COc1cc2ncnc(Nc3ccc(O)c(Br)c3)c2cc1OC | 96% (inactive) | 82 | 64 | 13 | 76 | 22 | 49 | 26 | 43 | 2
9 | Nc1ccc2ncnc(NCCc3ccc(Oc4ccccc4)cc3)c2c1 | 108% (inactive) | 80 | 100 | 101 | 104 | 78 | 102 | 110 | 41 | 11
10 | COc1ccc(OC)c2c(=S)c3ccccc3[nH]c12 | 104% (inactive) | 97 | 97 | 89 | 116 | 84 | 116 | 90 | 93 | 52
11 | CN(C)CCCn1cc(C2=C(c3c[nH]c4ccccc34)C(=O)NC2=O)c2ccccc21 | 72% (inactive) | 108 | 108 | 108 | 90 | 76 | 100 | 80 | 31 | 7
12 | O=C1NC(=O)c2c1c1c3ccccc3[nH]c1c1[nH]c3cc(Br)ccc3c21 | 98% (inactive) | 86 | 98 | 82 | 109 | 87 | 93 | 75 | 5 | 4
13 | Cc1nc2cc3nc(-c4cccs4)cnc3cc2n1C | 99% (inactive) | 112 | 90 | 52 | 95 | 83 | 88 | 69 | 80 | 16
14 | CC#CC(=O)Nc1cc2c(Nc3ccc(F)c(Cl)c3)ncnc2cn1 | 97% (inactive) | 94 | 92 | 91 | 118 | 74 | 106 | 108 | 114 | 85
15 | O=C1NC(=O)c2cc(Nc3ccc(F)cc3)c(Nc3ccc(F)cc3)cc21 | 101% (inactive) | 92 | 85 | 87 | 90 | 58 | 89 | 79 | 124 | 120
16 | CO[C@H]1[C@@H](OC)C[C@H](C)[C@@H](OC)C2=CC(=O)C=C(NC(=O)/C(C)=C/C=C/[C@H](OC)[C@@H](OC(N)=O)/C(C)=C/[C@@H]1C)C2=O | 104% (inactive) | 99 | 94 | 68 | 111 | 105 | 77 | 86 | 72 | 68
17 | O=C1c2ccccc2-[n+]2ccc3c([nH]c4ccccc43)c21 | 98% (inactive) | 92 | 102 | 102 | 111 | 87 | 101 | 89 | 93 | 52

Row | Structure (SMILES) | residual activity [1] | residual activity [2] [%] | residual activity [3] [%] | residual activity [4] [%] | residual activity [5] [%] | residual activity [6] [%] | residual activity [7] [%] | residual activity [8] [%] | residual activity [9] [%] | residual activity [10] [%]
18 | O=Nc1c(-c2c(O)[nH]c3ccccc23)[nH]c2ccccc12 | 101% (inactive) | 7 | 49 | 16 | 30 | 28 | 7 | 0 | 1 | -2
19 | Oc1ccc(Nc2nc(-c3ccc(Cl)cc3)cs2)cc1 | 115% (inactive) | 105 | 94 | 75 | 101 | 72 | 115 | 122 | 124 | 71
20 | CC(C)n1cnc2/c(=N/c3cccc(Cl)c3)nc(NCCO)[nH]c21 | 100% (inactive) | 86 | 73 | 25 | 52 | 10 | 88 | 47 | 13 | 3
21 | CCN(CC)C(=O)c1ccc(Nc2nc(OCC3CCCCC3)c3nc[nH]c3n2)cc1 | 96% (inactive) | 24 | 46 | 6 | 52 | 9 | 1 | 5 | -1 | 0
22 | CC(C)n1cnc2c(NCc3ccccc3)nc(NCCCO)nc21 | 98% (inactive) | 102 | 96 | 81 | 93 | 89 | 109 | 114 | 99 | 85
23 | O=C1Nc2ccccc2/C1=C1/Nc2ccccc2/C1=N\OCCC(O)CO (stereo not given) | 95% (inactive) | 29 | 61 | 43 | 45 | 18 | 7 | 3 | -1 | -1
24 | c1ccc(-c2n[nH]cc2-c2ccnc3ccccc23)nc1 | 108% (inactive) | 105 | 69 | 14 | 64 | 18 | 99 | 103 | 75 | 51
25 | Cn1cnc2cc3c(Nc4cccc(Br)c4)ncnc3cc21 | 99% (inactive) | 107 | 29 | 10 | 42 | 14 | 78 | 45 | 45 | 6
26 | N#Cc1cnc2cnc(NCc3cccnc3)cc2c1Nc1ccc(F)c(Cl)c1 | 103% (inactive) | 65 | 98 | 84 | 82 | 55 | 31 | 24 | 3 | 1
27 | O=c1cc(-c2cccc3c2Sc2ccccc2S3)oc(N2CCOCC2)c1 | 107% (inactive) | 98 | 99 | 89 | 97 | 90 | 101 | 120 | 105 | 92
28 | COc1cccc(-c2cc(=O)c3ccccc3o2)c1N | 111% (inactive) | 112 | 111 | 92 | 115 | 74 | 122 | 107 | 113 | 103
29 | Nc1n[nH]c2nnc(-c3c(-c4ccccc4)nn4ccccc34)cc12 | 116% (inactive) | 100 | 64 | 19 | 66 | 18 | 105 | 92 | 91 | 41
30 | CO[C@H]1C[C@@H]2CC[C@@H](C)[C@@](O)(O2)C(=O)C(=O)N2CCCC[C@H]2C(=O)O[C@H]([C@H](C)C[C@@H]2CC[C@@H](O)[C@H](OC)C2)CC(=O)[C@H](C)/C=C(\C)[C@@H](O)[C@@H](OC)C(=O)[C@H](C)C[C@H](C)/C=C/C=C/C=C/1C | 96% (inactive) | 96 | 91 | 139 | 119 | 118 | 87 | 118 | 92 | 73
31 | CCC(=O)Nc1ccc2ncnc(Nc3cccc(Br)c3)c2c1 | 116% (inactive) | 108 | 90 | 89 | 96 | 72 | 73 | 127 | 101 | 67
32 | Cn1cc(/C=C2\C(=O)Nc3ccc(S(N)(=O)=O)cc32)c2ccccc21 | 101% (inactive) | 7 | 57 | 22 | 57 | 31 | -4 | 4 | 3 | 0
33 | c1ccc(-c2n[nH]c3c2oc2ccccc23)cc1 | 99% (inactive) | 90 | 96 | 77 | 115 | 93 | 53 | 31 | 39 | 4
34 | CC(=O)O/N=C1\C(=C2\C(=O)Nc3cc(Br)ccc32)Nc2ccccc21 | 108% (inactive) | 94 | 60 | 7 | 31 | 4 | 41 | 17 | 19 | 6
